PI4K2A inh – inhibitors of human PI4K2A; purified PI4K2A, ADP-Glo luminescence, 1 h; stronger effect = lower value; activity change, negative = inhibition, % at 76.9 µM; 0.13% of 420,000 active; in the data active = activity change below about -50%; inconclusive = mostly about -30% to -49%;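 also: -100% = wells without enzyme as full effect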
Target sequence (Q9BTU6 whole entry, looked up): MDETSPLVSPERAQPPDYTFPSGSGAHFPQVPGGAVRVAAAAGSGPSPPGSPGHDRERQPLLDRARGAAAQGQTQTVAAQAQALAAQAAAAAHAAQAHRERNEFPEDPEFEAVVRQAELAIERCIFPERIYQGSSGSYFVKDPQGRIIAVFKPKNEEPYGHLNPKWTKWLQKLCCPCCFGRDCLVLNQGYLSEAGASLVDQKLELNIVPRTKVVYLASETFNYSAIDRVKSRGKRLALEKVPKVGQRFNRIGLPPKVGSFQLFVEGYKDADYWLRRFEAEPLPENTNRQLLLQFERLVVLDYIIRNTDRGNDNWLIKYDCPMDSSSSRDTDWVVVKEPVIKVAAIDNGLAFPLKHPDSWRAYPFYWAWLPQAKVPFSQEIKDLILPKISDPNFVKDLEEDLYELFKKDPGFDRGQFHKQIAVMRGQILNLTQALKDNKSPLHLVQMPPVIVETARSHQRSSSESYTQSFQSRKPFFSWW
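PI4K2A activity was measured by ADP-Glo luminescence: enzyme (4 ug/mL stock) and phosphatidylinositol (1.2 mM stock) in Tris pH 7.5/MgCl2/EGTA/Triton X-100 buffer were reacted with ATP (300 microM stock) for one hour at ambient temperature.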
LDHA inh – inhibitors of human lactate dehydrogenase A | purified LDHA, NADH/diaphorase-resazurin fluorescence; stronger effect = lower value | activity change, % (values are at about 110 or 230 µM) | 0.15% of 480,000 active | AID 1347041; in the data active = activity change below about -30%; inconclusive = mostly about -25% to -30%;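 also: plate controls were DMSO wells for no effect and wells without enzyme for full effect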
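Resorufin fluorescence (ex540/em590), read at 0 and 20 min after diaphorase/resazurin addition, reports the NADH left after a 5 min room-temperature reaction of 2 nM human LDH5 with 0.06 mM NADH and 0.2 mM pyruvate.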
DRD3 antagonist – antagonists of human D3 dopamine receptor | max response, negative = inhibition, % | P35462 | AID 652054 | D3R cells, DiscoveRx beta-arrestin luminescence, antagonist mode; stronger effect = lower value | 2.5% of 360,000 active; in the data active = max response below about -50%; inconclusive = no clear call, values can overlap the other calls; also: % is scaled to controls: 0 for no effect and ±100 for the full control effect
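Cells expressing the human receptor were seeded at 1500 cells/well, incubated overnight at 37 degrees C in 5% CO2, then exposed to library compounds with dopamine controls for 90 minutes at 37 degrees C before luminescent detection.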
pAkt inh – blocks phosphorylation of Akt. Neuro2A IGF-stimulated pAkt S473 HTRF, 20 min; stronger effect = lower value. activity change, % for hits at 50 µM. 0.32% of 360,000 active. AID 651550; in the data active = activity change below about -80%; inconclusive = mostly about -51% to -80%; also: % is scaled to controls: 0 for no effect and ±100 for the full control effect
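Single-point screen (50 µM final compound) in Neuro2A cells stimulated 20 min with 6 nM IGF at 37 deg C. After lysis, Ser473-phosphorylated Akt read by HTRF (ex 330 nm, em 615/665 nm) as the 665/615 ratio.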
RGS4 inh – inhibitors of human regulator of G protein signaling 4 | Potency, µM (doses to about 114 µM), inactives show top-dose activity change, negative = inhibition, usual class: inhibitors | Transcreener GDP fluorescence polarization, RGS4-accelerated GTP hydrolysis | 0.039% of 390,000 active; active = well fitted inhibition curve with a large enough effect; inconclusive = small, poorly fitted or top-dose-only effect; inactive = no such curve, though single readings can be large or run the other way; also: potency is read from the fitted curve at half-maximal effect; % is scaled to controls: 0 for no effect and ±100 for the full control effect; nearly all actives have a fitted effect of over 75% in size
Target sequence (P49798 whole entry, looked up): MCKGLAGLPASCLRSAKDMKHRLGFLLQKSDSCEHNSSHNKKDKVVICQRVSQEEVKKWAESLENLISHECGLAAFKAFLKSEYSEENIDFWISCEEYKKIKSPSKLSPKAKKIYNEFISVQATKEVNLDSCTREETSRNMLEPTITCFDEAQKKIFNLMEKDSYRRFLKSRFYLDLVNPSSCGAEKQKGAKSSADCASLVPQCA
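MLSMR compounds (23 nl, pin-transferred) preincubated 10 min at room temperature with a 500nM (2x) first reagent, then RGS4 at 900nM (2x) plus Transcreener GDP mix added; fluorescence polarization (620/688 nm) read before and after 90 min at 30 °C.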
D3 ag – D3 dopamine receptor (human) agonism. P35462. D3R DiscoveRx beta-arrestin cells, luminescence, 90 min. max activation, %. 0.58% of 410,000 active. AID 652048; in the data active = max activation above about 30%; also: 0% is about no effect
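Agonist mode: compounds and dopamine controls were applied to plated cells for 90 min at 37 degrees C after an overnight attachment at 1500 cells/well. Luminescent read-out followed 30 - 60 minutes at room temperature with DiscoveRx detection reagent.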
Active calls of the source: *; i = inactive; ? = inconclusive; nt = no result given; [ ] = dose if it differs, or a comment. Shown are actives, neighbours in structure and some others; about 2.8% of the full set was active somewhere.

SMILES	PI4K2A inh	LDHA inh	DRD3 antagonist	pAkt inh	RGS4 inh	D3 ag
COc1ccc2cc(C(=O)N(C)CC(=O)Nc3c(C)cc(C)cc3C)c(C)nc2c1	nt	2	nt	nt	nt	nt
COC(=O)CN(n1cnnc1)S(=O)(=O)c1ccc(C)cc1	6	-2	-54*	i	31%	0
O=C(ONC(=O)C1CCCCC1C(=O)NOC(=O)c1ccccc1)c1ccccc1 (stereo not drawn)	-6	-2	145	i	-1%	82*
O=C(NCc1ccc(F)cc1)Nc1c(NC2CCCCC2)c2ccccc2oc1=O	nt	-4	nt	nt	nt	nt
N#Cc1c(NC(=O)CSc2ncccn2)oc(-c2ccccc2)c1-c1ccccc1	-8	3	-23	i	-30%	3
CCCCNC(=O)CN1CCN(c2ccc(C(=O)O)cc2NS(=O)(=O)c2cccs2)CC1	nt	-5	nt	nt	nt	nt
CCOC(=O)C1(Cc2ccccc2C(F)(F)F)CCN(CC2CC2)CC1	0	-3	7	i	5%	-22
C#Cc1ccccc1OCCCN1CCC(C(O)(c2ccccc2)c2ccccc2)CC1	5	2	?	i	nt	-14
COc1ccc(C)cc1NC(=O)COc1ccc(C(=O)Nn2c(C)ccc2C)cc1	nt	-1	nt	nt	nt	nt
C=C1C(=O)O[C@H]2[C@H]1[C@H](OC(=O)/C(C)=C\C)C[C@]1(CO1)[C@@H]1[C@H](OC(C)=O)C=C(C)[C@]21O	2	4	0	i	-45%	5
O=C(COc1cccc(NC(=O)c2cccc([N+](=O)[O-])c2)c1)c1ccc(F)cc1	-2	0	-13	i	-18%	4
O=C(Cn1cc(COc2ccc(Cl)c(Cl)c2)nn1)NS(=O)(=O)c1ccccc1C(F)(F)F	4	-16	-67*	i	nt	-5
Cc1nc(Nc2ccccc2)c2oc3ccc(Cl)cc3c2n1	-7	-6	-6	i	2%	93*
COc1ccccc1-c1cc(=O)c2cc(NS(=O)(=O)c3ccc(Cl)cc3)ccc2o1	nt	4	nt	nt	nt	nt
O=C(C1=Cc2sc3c(c2CS1)CCCC3)N1CCC2(CC1)OCCO2	nt	-11	nt	nt	nt	nt
O=C(N/N=C/c1ccc(-c2ccccc2[N+](=O)[O-])o1)c1cccnc1	-7	21	-59*	i	?	-2
COc1ccc(OCC(=O)Nc2ccc3oc(-c4ccc5ccccc5c4)nc3c2)cc1	nt	-3	nt	nt	nt	nt
O=C1C(Cl)=C(Nc2ccccc2)C(=O)c2ccccc21	-4	19	-74*	i	4%	-49
CCC1(C)CC(=O)N(c2ccc(C(=O)O)c(O)c2)C1=O (stereo not drawn)	-4	0	18	-114%*	4%	-4
CCN(CC)CCCC(C)NCc1cc(Br)cs1 (stereo not drawn)	nt	0	nt	nt	nt	nt
c1nc(N2CCN(Cc3ccc4c(c3)OCO4)CC2)c2[nH]cnc2n1	-3	3	-62*	i	-12%	-9
O=c1oc2ccccc2c(Nc2ccc3ccccc3c2)c1[N+](=O)[O-]	-1	3	-86*	i	?	1
CC(C)=CC(=O)Nc1ccc(Cl)cc1	-5	0	-1	i	12%	0
CCN1CCN(c2nc3nnnn3c3sc4c(c23)CCN(Cc2ccccc2)C4)CC1	nt	10	nt	nt	nt	nt
Cc1ccc2nc(C)cc(C(=O)OC(C)C(=O)NCC(C)C)c2c1 (stereo not drawn)	nt	-30*	nt	nt	nt	nt
SMILES	PI4K2A inh	LDHA inh	DRD3 antagonist	pAkt inh	RGS4 inh	D3 ag
COc1ccc2cc(/C=C/C(=O)N3CCN(CC(=O)N4CCCCCC4)CC3)ccc2c1	0	4	13	i	-36%	36*
OC(COc1ccc(Cl)cc1)CN1CCC(Cc2ccccc2)CC1 (stereo not drawn)	0	0	-76*	i	0%	-11
CCCc1ccc(/C=C/c2ccccc2)nc1	nt	8	nt	nt	nt	nt
O=C(Cn1cc(COc2c(F)c(F)cc(F)c2F)nn1)c1ccc(O)cc1	-29	11	-79*	i	-34%	1
Cc1ccc(Cl)c(OCCN2CCc3ccccc3C2)c1	2	-3	-60*	i	20%	7
Cc1cc(Cl)ccc1OCC(=O)NNC(=O)C1CCN(c2ncnc3sc(C)c(C)c23)CC1	-1	-1	86	i	4%	22
S=C(Nc1ccc(Cl)cc1)NC1CCN(Cc2ccccc2)CC1	13	1	-60*	i	21%	-21
O=C(CCc1ccccc1)NNC(=S)NCc1ccc(Cl)cc1	1	-1	15	i	-8%	4
Cc1c(OCc2nnc(SC(C)C(=O)Nc3ccc4c(c3)OCO4)n2C)ccc2ccccc12 (stereo not drawn)	nt	3	nt	nt	nt	nt
CCOc1ccc(NC(=O)C(CC)CC)c2cccnc12	nt	-10	nt	nt	nt	nt
Cc1c(C(C)(C)C)sc(=N)n1C	nt	0	nt	nt	nt	nt
Cc1cc(-c2ccc(N=Nc3c(S(=O)(=O)O)cc4cc(S(=O)(=O)O)cc(N)c4c3O)c(C)c2)ccc1N=Nc1c(S(=O)(=O)O)cc2cc(S(=O)(=O)O)cc(N)c2c1O	nt	nt	nt	nt	nt	-24
Cc1cccc(/C=N/NC(=O)c2ccc(-c3ccccc3)cc2)c1	nt	6	nt	nt	nt	nt
CCOC(=O)CS(=O)(=O)C(c1ccccc1)S(=O)(=O)CC(=O)OCC	nt	1	nt	nt	nt	nt
COC(=O)c1ccccc1OCCN1CCCCCC1	1	?	-57*	i	16%	-23
OCCN1CCN(CC(O)COc2ccc3c(c2)OCO3)CC1 (stereo not drawn)	-3	3	?	i	-17%	0
OCC[C@H]1C[C@H](O)[C@@H](O)[C@]2(Cc3ccccc3O2)O1	1	-1	-68*	i	10%	2
O=C(c1ccccc1)c1cc(Cl)ccc1N1C(=O)C=CC1=O	9	0	-92*	i	?	-28
COCCOc1cc(NCc2ccccc2)c2ncn(C(C)C)c2c1	-15	18	-71*	i	-42%	-15
O=C(NNC(=S)Nc1cccc2ccccc12)c1cccc(Br)c1	-1	-2	?	nt	-54%	0
CCN1CCN(c2ncnc3c2c(-c2ccccc2)cn3-c2ccc(F)cc2)CC1	0	-3	-55*	i	-14%	-21
CC(N)(Cc1ccc(O)c(O)c1)C(=O)O (stereo not drawn)	-3	nt	nt	nt	11µM*	nt
CCn1c(Cc2ccccc2)nnc1SCC(=O)N1CCCC1=O	-4	-5	19	i	8%	7
O=C(Nc1cccc(N=Cc2cc(Cl)cc(Br)c2O)c1)c1ccco1	-7	-2	-75*	i	-25%	-7
NC(=O)C1CCN(C(=O)CSc2nc3ccccc3[nH]2)CC1	-8	2	15	i	-24%[11.4 µM]	5
COc1cccc(OC)c1OCCN1CCN(C(c2ccccc2)c2ccccc2)CC1	-5	3	-109*	i	33%	-6
CC(C)(C)c1ccccc1OCCOCCN1CCCCCC1	-8	1	-62*	i	1%	-14
CN1CCC(OC(=O)COc2ccc(C(C)(C)C)cc2)CC1	-1	3	-56*	i	3%	-58
C[C@@]12C(=O)OC(=O)[C@]1(C)C1CCC2O1	-4	-15	-87*	i	8%	-68
COc1cccc(/C=C/C(=O)c2c(O)cc(C)oc2=O)c1O	-4	10	-74*	i	-1%	1

Source: PubChem BioAssay
